Our source for the composite z-score and z-score values is PubChem BioAssay.

Experiment [1] is described as follows: small molecules captured by biotinylated probe aFSTL3 – biochemical, small-molecule microarray, fluorescence 635/667, stem cell growth factor project, primary screen (AID 1064).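 Further: measures binding of the biotinylated anti-FSTL3 antibody to printed compounds.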 The note with it: higher = more signal.
The nature of experiment [2]: binders from COS7 lysate, DM2A8 probe, primary screen, torsin A project, cell lysate, small-molecule microarray, fluorescence 635/667 (AID 1065). The note with it: higher = more signal, COS7 lysate expressing mutant human TOR1A.
A short description of experiment [3]: small molecules captured by biotinylated probe aFGF2 – biochemical, small-molecule microarray, fluorescence 635/667, stem cell growth factor project, primary screen (AID 1067).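 Further: measures binding of biotinylated aFGF2 protein to printed compounds on slides; z-score merges feature fluorescence and signal-to-noise across triplicate slides.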 The note with it: higher = more signal.
Experiment [4] is described as follows: small molecules captured by biotinylated probe aFGF10 – biochemical, small-molecule microarray, fluorescence 635/667, stem cell growth factor project, primary screen (AID 1071).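 Further: score merges 667 nm spot intensity and signal to noise from triplicate slides.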 The note with it: higher = more signal.
The target of experiment [5] is Neurogenic locus notch homolog protein 2 (Homo sapiens) (UniProt Q04721). Kind of experiment: small molecules binding Notch2 protein – biochemical, small-molecule microarray, 635 nm fluorescence, stem cell growth factors, primary screen (AID 1073). As to conditions: higher = more signal.
Sequence of Neurogenic locus notch homolog protein 2 (Homo sapiens) (Q04721 whole entry, looked up, canonical isoform): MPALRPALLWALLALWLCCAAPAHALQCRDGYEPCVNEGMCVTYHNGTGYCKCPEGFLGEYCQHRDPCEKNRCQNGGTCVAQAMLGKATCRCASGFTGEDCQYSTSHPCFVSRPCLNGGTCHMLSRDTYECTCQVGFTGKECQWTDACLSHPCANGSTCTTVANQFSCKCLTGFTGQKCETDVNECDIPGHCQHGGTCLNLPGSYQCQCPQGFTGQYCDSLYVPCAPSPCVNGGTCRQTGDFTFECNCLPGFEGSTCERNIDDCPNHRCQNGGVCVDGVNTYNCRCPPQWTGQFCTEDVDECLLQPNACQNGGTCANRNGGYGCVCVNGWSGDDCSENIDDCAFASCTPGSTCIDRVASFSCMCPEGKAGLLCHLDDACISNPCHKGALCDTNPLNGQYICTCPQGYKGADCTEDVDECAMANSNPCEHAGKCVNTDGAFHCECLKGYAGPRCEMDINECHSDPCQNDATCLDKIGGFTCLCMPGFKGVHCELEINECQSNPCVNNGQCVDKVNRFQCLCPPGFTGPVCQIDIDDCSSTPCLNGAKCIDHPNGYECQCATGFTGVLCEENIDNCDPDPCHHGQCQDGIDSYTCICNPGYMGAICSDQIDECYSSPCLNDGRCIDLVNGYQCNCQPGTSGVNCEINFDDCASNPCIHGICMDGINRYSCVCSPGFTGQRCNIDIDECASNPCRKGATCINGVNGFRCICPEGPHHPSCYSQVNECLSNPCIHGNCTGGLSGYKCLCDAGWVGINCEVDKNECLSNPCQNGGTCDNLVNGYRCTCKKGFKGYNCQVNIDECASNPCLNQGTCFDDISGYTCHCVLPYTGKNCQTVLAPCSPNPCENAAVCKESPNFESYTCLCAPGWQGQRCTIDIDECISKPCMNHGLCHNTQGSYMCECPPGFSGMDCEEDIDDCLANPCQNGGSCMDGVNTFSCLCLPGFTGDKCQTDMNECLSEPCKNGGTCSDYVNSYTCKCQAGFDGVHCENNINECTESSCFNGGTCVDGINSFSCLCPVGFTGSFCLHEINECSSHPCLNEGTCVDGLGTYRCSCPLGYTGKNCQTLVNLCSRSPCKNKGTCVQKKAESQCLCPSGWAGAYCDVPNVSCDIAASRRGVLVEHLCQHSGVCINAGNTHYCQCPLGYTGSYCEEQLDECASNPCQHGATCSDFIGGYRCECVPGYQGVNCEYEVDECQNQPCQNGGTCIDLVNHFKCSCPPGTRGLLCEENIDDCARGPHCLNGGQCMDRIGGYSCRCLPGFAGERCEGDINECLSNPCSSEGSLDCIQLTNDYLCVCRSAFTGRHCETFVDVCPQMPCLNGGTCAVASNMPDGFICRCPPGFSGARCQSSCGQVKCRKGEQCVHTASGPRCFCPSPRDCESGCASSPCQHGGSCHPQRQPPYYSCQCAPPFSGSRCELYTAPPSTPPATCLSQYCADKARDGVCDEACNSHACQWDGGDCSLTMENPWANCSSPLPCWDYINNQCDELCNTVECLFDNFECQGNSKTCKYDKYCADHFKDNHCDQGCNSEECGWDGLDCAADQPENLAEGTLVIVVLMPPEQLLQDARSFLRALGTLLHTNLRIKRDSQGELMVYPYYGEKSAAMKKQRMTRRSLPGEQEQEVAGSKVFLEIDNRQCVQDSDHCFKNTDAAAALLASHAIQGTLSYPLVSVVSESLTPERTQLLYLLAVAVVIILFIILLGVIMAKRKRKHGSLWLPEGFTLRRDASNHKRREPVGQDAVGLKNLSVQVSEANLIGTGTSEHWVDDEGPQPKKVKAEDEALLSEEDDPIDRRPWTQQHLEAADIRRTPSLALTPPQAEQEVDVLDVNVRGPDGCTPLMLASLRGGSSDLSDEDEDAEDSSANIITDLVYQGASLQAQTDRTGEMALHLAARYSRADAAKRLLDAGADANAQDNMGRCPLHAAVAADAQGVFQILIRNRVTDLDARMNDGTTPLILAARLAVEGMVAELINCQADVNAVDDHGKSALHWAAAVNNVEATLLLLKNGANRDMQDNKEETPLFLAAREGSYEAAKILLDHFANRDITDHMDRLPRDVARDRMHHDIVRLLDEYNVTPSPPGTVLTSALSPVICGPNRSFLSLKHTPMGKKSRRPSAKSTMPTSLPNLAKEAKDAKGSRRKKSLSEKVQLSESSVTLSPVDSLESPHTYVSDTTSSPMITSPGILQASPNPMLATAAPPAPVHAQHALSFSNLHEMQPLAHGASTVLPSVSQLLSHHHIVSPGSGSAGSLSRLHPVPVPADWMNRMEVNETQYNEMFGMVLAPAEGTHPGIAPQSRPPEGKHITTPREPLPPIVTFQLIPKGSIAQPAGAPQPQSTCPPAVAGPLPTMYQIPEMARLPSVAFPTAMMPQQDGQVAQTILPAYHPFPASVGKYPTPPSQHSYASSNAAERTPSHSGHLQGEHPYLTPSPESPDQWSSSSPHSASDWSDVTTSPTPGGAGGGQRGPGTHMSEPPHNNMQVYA
For experiment [6], the target named is Pro-neuregulin-1, membrane-bound isoform (Homo sapiens) (UniProt Q02297). Description: small molecules binding neuregulin-1 protein – biochemical, small-molecule microarray, fluorescence 635/667, psychiatric disease protein project, primary screen (AID 1075).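 Further: score combines 667 nm spot fluorescence with signal to noise.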 As to conditions: NRG1 binding, 635 nm fluorescence, higher = more signal.
Sequence of Pro-neuregulin-1, membrane-bound isoform (Homo sapiens) (Q02297 whole entry, looked up, the tested form may be a part, canonical isoform): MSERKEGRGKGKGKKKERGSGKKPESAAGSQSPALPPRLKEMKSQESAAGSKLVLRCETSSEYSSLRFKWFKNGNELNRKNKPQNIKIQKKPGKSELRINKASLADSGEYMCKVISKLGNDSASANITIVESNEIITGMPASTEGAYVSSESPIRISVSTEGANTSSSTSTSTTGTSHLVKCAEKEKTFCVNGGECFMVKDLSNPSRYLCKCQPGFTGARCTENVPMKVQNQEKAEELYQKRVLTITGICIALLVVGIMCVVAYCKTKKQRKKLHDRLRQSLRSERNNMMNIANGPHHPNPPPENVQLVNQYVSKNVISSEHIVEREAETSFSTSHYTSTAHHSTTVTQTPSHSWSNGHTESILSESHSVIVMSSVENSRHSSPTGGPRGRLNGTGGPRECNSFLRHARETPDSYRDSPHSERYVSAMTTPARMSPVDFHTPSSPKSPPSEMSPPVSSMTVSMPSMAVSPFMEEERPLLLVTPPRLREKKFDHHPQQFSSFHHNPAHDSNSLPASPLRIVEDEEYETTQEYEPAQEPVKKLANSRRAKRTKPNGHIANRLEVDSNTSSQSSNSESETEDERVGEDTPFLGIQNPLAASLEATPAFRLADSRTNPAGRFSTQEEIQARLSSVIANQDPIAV
Experiment [7] concerns Neuregulin-1 EGF-like domain. Description: small molecules binding NRG1 EGF domain – biochemical, small-molecule microarray, 635 nm fluorescence, primary screen (AID 1081).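 Further: binding of the protein to compounds printed on small-molecule microarray slides.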 The note with it: higher = more signal.
A short description of experiment [8]: FRG1 expression reporter modulators in myotubes – cell-based, C2C12 myotubes, firefly/Renilla luciferase, luminescence, FRG1 inhibition for FSHD, primary screen (AID 1084). The note with it: FRG1 promoter luciferase, higher = more signal, called active from +8 up or from −8 down.
The nature of experiment [9]: small molecules captured by biotinylated probe aFST – biochemical, small-molecule microarray, fluorescence 635/667, stem cell growth factor project, primary screen (AID 1086).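 Further: score merges 667 nm fluorescence with signal-to-noise of each printed compound spot.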 The note with it: higher = more signal.
Experiment [10] can be described thus: binders of probe aHhip on microarray, primary screen, stem cell growth factor project, biochemical, small-molecule microarray, fluorescence 635/667 (AID 1087).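 Further: score merges spot fluorescence at 667nm with spot signal to noise ratio.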 The note with it: higher = more signal.
The subject of experiment [11] is PRMT1 (protein arginine N-methyltransferase 1). Kind of experiment: small molecules binding arginine methyltransferase PRMT1 – biochemical, small-molecule microarray, 635 nm fluorescence, primary screen (AID 1088).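 Further: binding of Prmt1 protein to compounds spotted on small-molecule microarray slides.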 The note with it: higher = more signal.
Experiment [12] can be described thus: growth effects on S. cerevisiae YJM789 – YJM789 clinical isolate, OD600, 24 h, basal, primary screen (AID 1089).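 Further: growth of clinical yeast isolate S. cerevisiae YJM 789 seeded 1000 cells per well; test concentration not given here.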 The note with it: higher = more signal, called active from +8 up or from −8 down.
The nature of experiment [13]: S. pombe growth modifiers, basal conditions – strain 972, OD600, 24 h, no modulator, primary screen (AID 1090).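 Further: basal condition with compound alone and no growth modifier present; test concentration not given here.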 As to conditions: S. pombe 972 growth, higher = more signal, called active from +8 up or from −8 down.
Experiment [14] in a line: budding yeast growth modifiers under rapamycin – strain BY4716, OD600, 96 h, primary screen (AID 1091). Further: test concentration not given here. The note with it: S. cerevisiae BY4716 + rapamycin, higher = more signal, called active from +8 up or from −8 down.
The target of experiment [15] is Torsin-1A-interacting protein 2 (Homo sapiens) (UniProt Q8NFQ8). Description: small molecules binding lysate-expressed LULL1 – cell lysate, human LULL1 lysate, 635/667 nm fluorescence, primary screen (AID 1092).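 Further: probe is lysate of COS7 cells overexpressing human LULL1; score merges per-feature 667 nm fluorescence with signal-to-noise.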 The note with it: small-molecule microarray, hLULL1 lysate binding, 635 nm fluorescence; higher = more signal.
Sequence of Torsin-1A-interacting protein 2 (Homo sapiens) (Q8NFQ8 whole entry, looked up): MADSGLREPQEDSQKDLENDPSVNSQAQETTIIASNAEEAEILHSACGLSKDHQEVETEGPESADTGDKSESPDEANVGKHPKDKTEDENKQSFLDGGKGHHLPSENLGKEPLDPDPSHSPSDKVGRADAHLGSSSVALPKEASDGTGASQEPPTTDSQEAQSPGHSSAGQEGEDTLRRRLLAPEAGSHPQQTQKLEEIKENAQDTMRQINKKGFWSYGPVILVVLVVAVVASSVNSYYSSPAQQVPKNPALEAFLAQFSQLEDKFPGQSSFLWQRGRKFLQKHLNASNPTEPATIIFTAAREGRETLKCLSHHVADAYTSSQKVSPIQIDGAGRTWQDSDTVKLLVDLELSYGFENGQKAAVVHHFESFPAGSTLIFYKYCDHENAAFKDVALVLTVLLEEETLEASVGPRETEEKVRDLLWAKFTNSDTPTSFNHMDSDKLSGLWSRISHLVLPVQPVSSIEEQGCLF
Experiment [16] in a line: optical density change of DRC41 E. coli – strain DRC41, OD650, 24 h, E. coli filamentation project, primary screen (AID 1093).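 Further: MC1000 strain lacking acrAB efflux and sulA so SOS filamentation is blocked; test concentration not given here.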 As to conditions: E. coli DRC41 growth, higher = more signal, called active from +8 up or from −8 down.
A short description of experiment [17]: probe aLefty2 binding to arrayed compounds – biochemical, biotinylated probe, 635/667 nm fluorescence, primary screen (AID 1094).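 Further: score merges spot fluorescence near 667 nm with spot signal-to-noise ratio.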 As to conditions: small-molecule microarray, higher = more signal.
Experiment [18] has as its system Noggin (protein binding on small-molecule microarray). Description: small molecules binding Noggin protein – biochemical, 635/667 nm fluorescence, primary screen (AID 1095).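 Further: score merges 667 nm feature fluorescence with signal to noise over triplicate slides.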 As to conditions: 635 nm fluorescence, higher = more signal.
Experiment [19] concerns the target Neurogenic locus notch homolog protein 3 (Homo sapiens) (UniProt Q9UM47). Description: small molecules binding NOTCH3 protein – biochemical, 635/667 nm fluorescence, primary screen (AID 1096). As to conditions: small-molecule microarray, 635 nm fluorescence, higher = more signal.
Experiment [20] in a line: probe aEGFR binding to arrayed compounds – biochemical, biotinylated probe, 635/667 nm fluorescence, primary screen (AID 1097).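 Further: probe is a biotinylated anti-EGFR antibody binding compounds printed on slides; score combines fluorescence near 667 nm and signal to noise of each spot.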 As to conditions: small-molecule microarray, higher = more signal.

Calls of active or inactive are those of the source.

For the compound `[N-]=[N+]=NCc1ccccc1[C@@H]1OC(c2ccc(OCCCO)cc2)=N[C@]1(Cc1ccccc1N=[N+]=[N-])C(=O)NCC(O)CO` (stereo not given in full), the composite z-score in experiment [1] is -0.166; in experiment [2] it was 0.57; in experiment [3], 0.145; in experiment [4], 0.61; in [5], 1.53; in [6], 1.99. In addition, the composite z-score in experiment [7] was found to be 0.981; in experiment [9], 1.84; in experiment [10], 0.272; in experiment [11] it was 1.18; in experiment [15], 3.29; in [17] it was 0.81. The results for the composite z-score in experiment [18], in [19] and in [20] were 0.92, 0.962 and 0.235, respectively. Besides, the z-score in experiment [8] is 0.0407 (inactive); in experiment [12] it was 0.263 (inactive); in [13], 0.21 (inactive); in experiment [14], 0.622 (inactive); in experiment [16] it was 0.712 (inactive).

With `C[C@@H]1NC(=O)C([C@@H](C)OCc2ccccc2)NC(=O)[C@@]23C(=O)N[C@@H](Cc4ccccc4)C2[C@H](C)[C@@]2(C)O[C@H]2C3/C=C/C/C=C\CNC1=O` (stereo not given in full), the composite z-score in experiment [1] is -0.439; in experiment [2], -0.328; in experiment [3] it was -0.0578; in [4], 0.341; in [5], -0.0879; in experiment [6], 0.671. For the same compound, the composite z-score is 0.503 in experiment [7]; -0.502 in experiment [9]; -0.236 in experiment [10]; -0.448 in experiment [11]; -0.327 in [15]; -0.205 in experiment [17]. Further, the composite z-score in experiment [18] is -0.0322; in experiment [19], 0.177; in [20], -0.109. For the same compound, the z-score in experiment [8] was -0.116 (inactive); in experiment [12], 0.35 (inactive); in experiment [13], -0.258 (inactive); in [14], 0.186 (inactive); in [16], -1.07 (inactive).

Regarding `C[N+](C)(C)CCCCNC(=O)[C@H]1C[C@H]2C(=O)N[C@@H](Cc3ccccc3)C(=O)N2[C@H]1c1cccc(OCCO)c1`, the composite z-score in experiment [1] was -0.397; in experiment [2], 1.29; in experiment [3] it was -0.0375; in experiment [4], 1.21; in experiment [5] it was 0.641; in [6], 1.06. The composite z-score in experiment [7] came to 1.36; in [9] it was 0.435; in experiment [10], 0.0373; in experiment [11] it was 0.982; in experiment [15], 1.99; in experiment [17] it was 0.0899. Besides, the composite z-score is 1.88 in [18], 1.02 in experiment [19] and 0.256 in experiment [20]. Besides, the z-score in experiment [8] was 2.28 (inactive); in experiment [12] it was -0.0304 (inactive); in experiment [13] it was 0.351 (inactive); in experiment [14] it was -1.82 (inactive); in experiment [16] it was 0.0648 (inactive).

As to `C=C(CCCC)/C(=C/C[C@H](OC(=O)c1ccncc1)c1ccc(OCCO)cc1)c1cnc2ccccc2c1`, the composite z-score in experiment [1] is 0.102; in [2], 1.23; in experiment [3], -0.121; in experiment [4], 0.322; in experiment [5] it was 1.12; in experiment [6], 1.33. In addition, the composite z-score in experiment [7] was 1.23; in experiment [9], 0.402; in experiment [10], -0.124; in experiment [11], 1.51; in experiment [15], 1.26; in [17] it was -0.0306. Besides, the composite z-score in [18] was 1.17; in experiment [19], 1.09; in experiment [20], 0.0129. Further, the z-score in experiment [8] was -0.791 (inactive); in [12], 0.144 (inactive); in experiment [13], -2.06 (inactive); in experiment [14], 0.199 (inactive); in [16], 0.7 (inactive).

As to `C=C(CCCC)/C(=C/C[C@H](OC(=O)c1ccncc1)c1cccc(OCCO)c1)c1cnc2ccccc2c1`, the composite z-score in [1] is -0.279; in [2], 0.824; in experiment [3], 0.0437; in [4], 0.595; in [5] it was 0.974; in [6], 1.56. The composite z-score in [7] is 1.04; in [9], 0.346; in experiment [10] it was -0.0491; in [11], 1.53; in experiment [15], 2.52; in [17], -0.121. For the same compound, the composite z-score in [18] was 0.869; in [19], 1.13; in experiment [20], -0.065. The z-score is 0.996 (inactive) in experiment [8]; -0.664 (inactive) in experiment [12]; -0.968 (inactive) in [13]; 8.23 (active) in [14]; -0.268 (inactive) in experiment [16].
